Bioassay records: PubChem, University of Kansas High Throughput Screening Laboratory
Pf apPOL block: Pf-apPOL DNA polymerase inhibition; Recombinant Pf-apPOL, molecular beacon fluorescence, 1.5 h; inhibition, % at 10 µM; actives 0.25% (n = 210,000); AID 1794808
mHTT-CaM PPI inh: inhibitors of human mutant huntingtin-calmodulin interaction; P42858; AlphaScreen His-mHTT/GST-CaM binding, luminescence; inhibition, % at 15 µM; actives 3.6% (n = 190,000); AID 1671202
Numbers stand for hits; - = inactive; . = not tested or not shown. A selection: hits, their analogues and other compounds. The true share with any hit is near 3.5%. No stated cut-off is given here; in the data, active means inhibition above about 50%; inactive means the rest.

SMILES	Pf apPOL block	mHTT-CaM PPI inh
O=C(c1cc2ccccc2[nH]1)N1CCC2(CC1)NC(=O)N(Cc1ccc(F)cc1)C2=O	-	70
COc1ccc(OC)c(C2C3CCCC=C3C(C#N)=C(N)C2(C#N)C#N)c1 (stereo not drawn)	-	-
Cc1ccccc1CC(=O)Nc1nnc(C2CC(=O)N(c3ccccc3)C2)o1 (stereo not drawn)	-	50.0
O=C(c1ccc(Cl)cc1)N1CCCC2(CC(c3cccc(Cl)c3)=CO2)C1 (stereo not drawn)	-	-
O=C1c2[nH]nc(-c3ccc(Cl)cc3)c2C(c2ccc([N+](=O)[O-])cc2)N1c1ccccn1 (stereo not drawn)	-	89.0
COc1cccc(C2CC(=O)Nc3cc(C)c(C)cc32)c1OC (stereo not drawn)	-	100
CC1=C(C#N)C(=O)N(C)C(=O)/C1=C\c1ccc(-c2ccc(Br)cc2C(=O)O)o1	-	-
Cc1ccc(-c2csc3c(=O)n(CC(=O)Nc4ccc(C(C)C)cc4)cnc23)cc1	-	-
CS(=O)(=O)c1cccc(-c2nnc(NC(=O)C3c4ccccc4Oc4ccccc43)o2)c1	-	99
Cc1nc(-c2cn[nH]c2N)n[nH]1	.	-
COc1ccc(-c2ccc(CN3C(C(C)C)C(=O)N(Cc4cn(CC5CCCCC5)nn4)CCS3(=O)=O)cc2)cc1 (stereo not drawn)	-	-
CC(C)CNC(=O)C1CCc2sc(C(=O)N3CCCCC3)cc2C1 (stereo not drawn)	-	-
CN1CCCN(C/C=C/c2ccccc2[N+](=O)[O-])CC1	-	-
CC1CCN(CC(=O)N2N=C(c3ccc(F)cc3)CC2c2cccn2C)CC1 (stereo not drawn)	-	52
COc1cccc2c1OC(c1cccc(F)c1)N1N=C(c3ccco3)CC21 (stereo not drawn)	-	-
CCOc1ccc(CNC(=O)CC2CCN(S(=O)(=O)c3cccs3)CC2)cc1	-	-
CC(=O)Nc1cc(C(=O)NC(C)C)c2ccc(C)nc2c1	-	-
Ic1ccc(-c2csc(Nc3ccc4c(c3)OCO4)n2)cc1	-	62
Oc1cccc2ccc(/C=C/c3ccccc3Cl)nc12	-	52.0
COc1ccc(-c2csc(/C(C#N)=C/Nc3ccc(NC(C)=O)cc3)n2)cc1	-	-
O=C1c2ccc(-c3nc4ccccc4o3)cc2C(=O)N1c1ccc([N+](=O)[O-])cc1	-	-
COc1cc(/C=C/c2ccc3cccc(O)c3n2)cc(OC)c1O	-	74.0
CCSc1nnc(NC(=O)c2ccc(N3CCCC3)nn2)s1	-	-
Cc1ccccc1CSCC(=O)NC1CC1	-	-
Cc1noc(C)c1C1CCCN1C(=O)Cn1nc(C(F)(F)F)c2c1CCCC2 (stereo not drawn)	-	-
SMILES	Pf apPOL block	mHTT-CaM PPI inh
Cn1cnnc1SCc1ccc(F)cc1Cl	-	-
Cc1nnc(NC(=O)c2cc(-c3ccccc3Cl)nc3ccccc23)s1	-	-
Cc1ccc(C2CCCN2C(=O)Cc2ccc(F)cc2)cc1 (stereo not drawn)	-	-
Cn1nc(-c2nc(-c3ccccc3F)no2)c2c1CCN(C(=O)c1ccc(F)c(F)c1)C2	-	-
C=C(C)C1CCC(C)OC1c1ccc2c(c1)OCO2 (stereo not drawn)	-	-
COc1ccc(N2C(=O)C3CCCN3C2c2ccccc2OC)cc1 (stereo not drawn)	-	-
CC(=O)Nc1cc(C(=O)NC2CCCC(C)C2C)ccc1S(=O)(=O)c1ccc(Cl)cc1 (stereo not drawn)	71	-
Cc1nc2c(NC(=O)c3ccccn3)cccn2n1	-	50.4
O=C1CN(c2ccccc2)C(=O)N1c1ccccc1	-	.
COc1ccc(C2SCC3C(=O)N(c4ccccc4)C(=S)N32)cc1O (stereo not drawn)	-	100
COc1cccc(/C=C2/SC(=Nc3ccccc3Cl)NC2=O)c1OC	-	-
CC(C)Cn1ccnc(NC2CCCC2)c1=O	-	-
NS(=O)(=O)c1ccc(CCNC(=O)C(=O)Nc2ccc(F)c(Cl)c2)cc1	-	-
CC(=O)c1ccc(NC(=O)Cn2cnc([N+](=O)[O-])n2)cc1	-	-
N#CC1=C(S)NC(O)(c2ccccc2)C([n+]2ccc3ccccc3c2)C1c1ccncc1 (stereo not drawn)	-	-
CCC(=O)N1CCc2sc(C(=O)N3CCN(c4cccc(Cl)c4)CC3)cc2C1	-	-
Oc1cccc2ccc(/C=C/c3cc4c(cc3Cl)OCO4)nc12	-	56.0
